# Only a part of the results of these assays is listed, not drawn at random.
# Biological target: Huntingtin (Homo sapiens) (UniProt P42858)
# Assay: qHTS Assay Multiplex Screening to Identify Dual Action Probes in a Cell Model of Huntington: Cytoprotection (Protease release). [Related pubchem assays: 1482, 1471, 1688 ]; call rule not given here
# Format: functional
# Sequence of Huntingtin (Homo sapiens) (P42858 whole entry): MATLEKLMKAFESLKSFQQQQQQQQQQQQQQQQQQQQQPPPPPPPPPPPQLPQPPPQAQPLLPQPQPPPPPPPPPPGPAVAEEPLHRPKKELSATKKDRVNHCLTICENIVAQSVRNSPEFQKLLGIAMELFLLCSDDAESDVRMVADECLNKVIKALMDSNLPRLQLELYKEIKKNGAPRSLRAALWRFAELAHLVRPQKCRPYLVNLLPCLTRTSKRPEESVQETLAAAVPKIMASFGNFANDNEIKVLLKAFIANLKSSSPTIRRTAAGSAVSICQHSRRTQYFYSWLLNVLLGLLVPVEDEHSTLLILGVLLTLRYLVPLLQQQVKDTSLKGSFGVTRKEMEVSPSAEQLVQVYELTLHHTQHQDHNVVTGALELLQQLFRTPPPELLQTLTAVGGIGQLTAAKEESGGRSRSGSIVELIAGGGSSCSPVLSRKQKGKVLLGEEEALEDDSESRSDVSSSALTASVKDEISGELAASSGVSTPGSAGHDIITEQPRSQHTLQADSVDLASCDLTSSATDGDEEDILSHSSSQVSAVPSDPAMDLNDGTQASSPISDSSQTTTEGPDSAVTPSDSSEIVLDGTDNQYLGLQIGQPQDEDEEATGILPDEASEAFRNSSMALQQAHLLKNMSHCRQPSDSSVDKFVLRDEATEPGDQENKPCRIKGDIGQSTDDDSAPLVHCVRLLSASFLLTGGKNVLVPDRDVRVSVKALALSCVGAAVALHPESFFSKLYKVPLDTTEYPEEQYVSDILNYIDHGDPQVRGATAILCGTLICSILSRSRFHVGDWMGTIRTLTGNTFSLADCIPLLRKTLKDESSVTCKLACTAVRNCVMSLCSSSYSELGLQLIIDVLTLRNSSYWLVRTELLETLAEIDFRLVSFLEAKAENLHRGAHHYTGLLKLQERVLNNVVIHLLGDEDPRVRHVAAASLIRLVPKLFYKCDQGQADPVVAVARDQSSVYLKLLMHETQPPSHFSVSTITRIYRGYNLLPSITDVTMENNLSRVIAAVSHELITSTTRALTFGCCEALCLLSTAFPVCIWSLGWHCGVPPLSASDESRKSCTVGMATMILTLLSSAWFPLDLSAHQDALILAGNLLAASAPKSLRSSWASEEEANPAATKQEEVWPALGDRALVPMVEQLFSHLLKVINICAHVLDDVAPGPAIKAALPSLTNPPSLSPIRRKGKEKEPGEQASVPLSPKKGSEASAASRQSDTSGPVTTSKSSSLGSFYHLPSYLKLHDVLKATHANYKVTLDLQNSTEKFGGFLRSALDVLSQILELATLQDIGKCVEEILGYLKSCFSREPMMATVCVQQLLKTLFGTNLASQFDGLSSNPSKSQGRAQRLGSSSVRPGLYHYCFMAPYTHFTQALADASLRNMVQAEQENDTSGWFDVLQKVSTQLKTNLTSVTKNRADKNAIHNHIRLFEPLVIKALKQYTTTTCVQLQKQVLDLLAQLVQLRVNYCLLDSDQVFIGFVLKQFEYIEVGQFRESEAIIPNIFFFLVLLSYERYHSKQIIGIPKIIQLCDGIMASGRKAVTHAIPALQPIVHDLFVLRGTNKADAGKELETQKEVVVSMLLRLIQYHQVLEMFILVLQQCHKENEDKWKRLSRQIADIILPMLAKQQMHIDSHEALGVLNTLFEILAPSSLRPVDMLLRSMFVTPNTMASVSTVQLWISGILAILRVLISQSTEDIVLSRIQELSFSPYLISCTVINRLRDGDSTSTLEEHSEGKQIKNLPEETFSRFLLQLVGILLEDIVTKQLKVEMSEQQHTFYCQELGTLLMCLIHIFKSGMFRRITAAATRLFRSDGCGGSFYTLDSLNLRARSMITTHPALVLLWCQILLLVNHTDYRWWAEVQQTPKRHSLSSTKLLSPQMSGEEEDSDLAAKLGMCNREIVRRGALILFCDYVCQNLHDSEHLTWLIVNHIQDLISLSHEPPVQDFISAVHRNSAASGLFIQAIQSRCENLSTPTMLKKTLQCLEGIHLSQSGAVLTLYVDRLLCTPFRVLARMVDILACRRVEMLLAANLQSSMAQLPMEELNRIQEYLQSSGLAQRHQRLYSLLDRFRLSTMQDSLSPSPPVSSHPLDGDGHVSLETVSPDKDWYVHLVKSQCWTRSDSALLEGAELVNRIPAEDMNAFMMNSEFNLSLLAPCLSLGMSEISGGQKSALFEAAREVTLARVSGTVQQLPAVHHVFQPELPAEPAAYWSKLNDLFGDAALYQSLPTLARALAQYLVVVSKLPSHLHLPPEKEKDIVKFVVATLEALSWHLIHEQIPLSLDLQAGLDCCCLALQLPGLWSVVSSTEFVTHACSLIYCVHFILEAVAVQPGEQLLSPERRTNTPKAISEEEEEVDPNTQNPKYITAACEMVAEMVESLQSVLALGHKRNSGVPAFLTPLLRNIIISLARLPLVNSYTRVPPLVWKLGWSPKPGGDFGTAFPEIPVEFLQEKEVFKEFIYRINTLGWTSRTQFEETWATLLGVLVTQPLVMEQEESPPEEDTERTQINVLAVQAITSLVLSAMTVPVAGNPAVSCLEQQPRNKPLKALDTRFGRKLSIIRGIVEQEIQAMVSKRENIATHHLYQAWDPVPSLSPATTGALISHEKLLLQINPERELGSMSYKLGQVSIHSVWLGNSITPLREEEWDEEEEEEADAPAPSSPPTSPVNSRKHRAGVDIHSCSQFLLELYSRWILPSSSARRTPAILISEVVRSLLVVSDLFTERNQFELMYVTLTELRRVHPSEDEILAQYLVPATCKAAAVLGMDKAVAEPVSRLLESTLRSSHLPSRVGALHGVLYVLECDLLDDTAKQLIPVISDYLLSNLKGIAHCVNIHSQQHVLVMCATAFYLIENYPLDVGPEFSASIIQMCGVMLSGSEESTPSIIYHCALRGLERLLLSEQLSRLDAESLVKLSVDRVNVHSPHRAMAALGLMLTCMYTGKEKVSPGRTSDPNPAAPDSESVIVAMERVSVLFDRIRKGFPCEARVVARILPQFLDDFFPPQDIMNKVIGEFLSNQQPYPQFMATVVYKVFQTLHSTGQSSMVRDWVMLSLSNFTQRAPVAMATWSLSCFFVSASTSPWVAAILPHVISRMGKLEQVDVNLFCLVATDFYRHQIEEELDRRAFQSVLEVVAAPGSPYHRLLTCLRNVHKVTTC
smiles,measurement,value
COC[C@@H]([C@H](O)[C@H](O)C(=O)NCC[C@H](C)c1nc(/C=C/C[C@@H]2O[C@]3(C[C@@H](O)[C@@H]2C)O[C@H]([C@H](C[C@H](O)[C@H](C)[C@H](O)[C@H](C)/C=C(C)/C(C)=C/C=C/C(C)=C\C#N)OC)[C@H](OP(=O)(O)O)C3(C)C)co1)N(C)C,Potency,1.12 µM (active)

# Reference: ChEMBL document CHEMBL1201862, “PubChem BioAssay data set” (2004)
